Binding signal data for 9 molecules are collected here from article PMC12529666, “Dysregulation of AGO2-miRNA dynamics underlies the AGO2-associated Lessel–Kreienkamp syndrome”.

First the molecules themselves.
B1: GTACTCCG (ssRNA)
RNA 1: GAGUUCUACAGUCCGACGAUCCCAACGUACUCCGCACCUGGAAUUCUCGGGUGCCAA
RNA 2: UGGAGUGUGACAAUGGUGUUUG
DNA 1: GATCGTCGGACTGTAGAACTC
DNA 2: TTGGCACCCGAGAATTCCA
modifications: constant regions annealed to DNA blockers; guide miR-122 5' phosphate
B2: ACACCCCA (ssRNA)
RNA 1: B1 RNA 1 with G27A, U28C, U31C, G34A
RNA 2: UGGAGUGUGACAAUGGUGUUUG
DNA 1: GATCGTCGGACTGTAGAACTC
DNA 2: TTGGCACCCGAGAATTCCA
modifications: constant regions annealed to DNA blockers; guide miR-122 5' phosphate
B3: ACATCCTA (ssRNA)
RNA 1: B1 RNA 1 with G27A, U28C, C30U, U31C, C33U, G34A
RNA 2: UGGAGUGUGACAAUGGUGUUUG
DNA 1: GATCGTCGGACTGTAGAACTC
DNA 2: TTGGCACCCGAGAATTCCA
modifications: constant regions annealed to DNA blockers; guide miR-122 5' phosphate
B4: ACATCTCA (ssRNA)
RNA 1: B1 RNA 1 with G27A, U28C, C30U, U31C, C32U, G34A
RNA 2: UGGAGUGUGACAAUGGUGUUUG
DNA 1: GATCGTCGGACTGTAGAACTC
DNA 2: TTGGCACCCGAGAATTCCA
modifications: constant regions annealed to DNA blockers; guide miR-122 5' phosphate
B5: ACACTTCA (ssRNA)
RNA 1: B1 RNA 1 with G27A, U28C, C32U, G34A
RNA 2: UGGAGUGUGACAAUGGUGUUUG
DNA 1: GATCGTCGGACTGTAGAACTC
DNA 2: TTGGCACCCGAGAATTCCA
modifications: constant regions annealed to DNA blockers; guide miR-122 5' phosphate
B6: ACACCTCA (ssRNA)
RNA 1: B1 RNA 1 with G27A, U28C, U31C, C32U, G34A
RNA 2: UGGAGUGUGACAAUGGUGUUUG
DNA 1: GATCGTCGGACTGTAGAACTC
DNA 2: TTGGCACCCGAGAATTCCA
modifications: constant regions annealed to DNA blockers; guide miR-122 5' phosphate
B7: ACGCCTCA (ssRNA)
RNA 1: B1 RNA 1 with G27A, U28C, A29G, U31C, C32U, G34A
RNA 2: UGGAGUGUGACAAUGGUGUUUG
DNA 1: GATCGTCGGACTGTAGAACTC
DNA 2: TTGGCACCCGAGAATTCCA
modifications: constant regions annealed to DNA blockers; guide miR-122 5' phosphate
B8: ATACCTCA (ssRNA)
RNA 1: B1 RNA 1 with G27A, U31C, C32U, G34A
RNA 2: UGGAGUGUGACAAUGGUGUUUG
DNA 1: GATCGTCGGACTGTAGAACTC
DNA 2: TTGGCACCCGAGAATTCCA
modifications: constant regions annealed to DNA blockers; guide miR-122 5' phosphate
B9: ACATTCCA (ssRNA)
RNA 1: B1 RNA 1 with G27A, U28C, C30U, G34A
RNA 2: UGGAGUGUGACAAUGGUGUUUG
DNA 1: GATCGTCGGACTGTAGAACTC
DNA 2: TTGGCACCCGAGAATTCCA
modifications: constant regions annealed to DNA blockers; guide miR-122 5' phosphate

Where a chain is given by its changes, count along the chain named.

AGO2 F182del, sequence (Q9UKV8 other isoform, or with tags, fused parts or gaps S387D;S824A;S828D;S831D;S834A;del182-182): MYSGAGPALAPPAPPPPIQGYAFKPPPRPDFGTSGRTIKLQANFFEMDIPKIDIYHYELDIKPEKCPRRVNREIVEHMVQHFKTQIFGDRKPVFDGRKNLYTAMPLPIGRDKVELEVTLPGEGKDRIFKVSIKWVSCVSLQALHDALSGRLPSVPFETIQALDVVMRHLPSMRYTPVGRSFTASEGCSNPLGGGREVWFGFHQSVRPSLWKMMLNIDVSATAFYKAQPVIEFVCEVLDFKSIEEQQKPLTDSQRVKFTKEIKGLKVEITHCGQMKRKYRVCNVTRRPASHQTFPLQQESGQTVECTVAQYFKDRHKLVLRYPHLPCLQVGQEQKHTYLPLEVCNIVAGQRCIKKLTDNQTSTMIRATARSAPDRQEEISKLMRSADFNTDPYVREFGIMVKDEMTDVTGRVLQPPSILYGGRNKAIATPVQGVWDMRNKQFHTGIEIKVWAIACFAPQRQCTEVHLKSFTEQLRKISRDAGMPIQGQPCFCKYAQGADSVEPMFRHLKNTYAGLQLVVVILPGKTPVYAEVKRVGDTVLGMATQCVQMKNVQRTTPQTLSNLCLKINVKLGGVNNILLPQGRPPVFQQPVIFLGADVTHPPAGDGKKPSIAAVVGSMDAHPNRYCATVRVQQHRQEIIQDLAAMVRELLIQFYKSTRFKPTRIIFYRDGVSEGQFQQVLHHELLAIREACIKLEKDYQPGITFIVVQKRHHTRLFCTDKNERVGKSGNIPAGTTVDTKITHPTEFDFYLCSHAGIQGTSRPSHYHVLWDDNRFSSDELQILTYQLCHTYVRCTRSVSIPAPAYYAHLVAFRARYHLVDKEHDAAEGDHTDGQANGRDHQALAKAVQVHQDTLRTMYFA
AGO2 L192P, sequence (Q9UKV8 whole entry L192P/S387D/S824A/S828D/S831D/S834A): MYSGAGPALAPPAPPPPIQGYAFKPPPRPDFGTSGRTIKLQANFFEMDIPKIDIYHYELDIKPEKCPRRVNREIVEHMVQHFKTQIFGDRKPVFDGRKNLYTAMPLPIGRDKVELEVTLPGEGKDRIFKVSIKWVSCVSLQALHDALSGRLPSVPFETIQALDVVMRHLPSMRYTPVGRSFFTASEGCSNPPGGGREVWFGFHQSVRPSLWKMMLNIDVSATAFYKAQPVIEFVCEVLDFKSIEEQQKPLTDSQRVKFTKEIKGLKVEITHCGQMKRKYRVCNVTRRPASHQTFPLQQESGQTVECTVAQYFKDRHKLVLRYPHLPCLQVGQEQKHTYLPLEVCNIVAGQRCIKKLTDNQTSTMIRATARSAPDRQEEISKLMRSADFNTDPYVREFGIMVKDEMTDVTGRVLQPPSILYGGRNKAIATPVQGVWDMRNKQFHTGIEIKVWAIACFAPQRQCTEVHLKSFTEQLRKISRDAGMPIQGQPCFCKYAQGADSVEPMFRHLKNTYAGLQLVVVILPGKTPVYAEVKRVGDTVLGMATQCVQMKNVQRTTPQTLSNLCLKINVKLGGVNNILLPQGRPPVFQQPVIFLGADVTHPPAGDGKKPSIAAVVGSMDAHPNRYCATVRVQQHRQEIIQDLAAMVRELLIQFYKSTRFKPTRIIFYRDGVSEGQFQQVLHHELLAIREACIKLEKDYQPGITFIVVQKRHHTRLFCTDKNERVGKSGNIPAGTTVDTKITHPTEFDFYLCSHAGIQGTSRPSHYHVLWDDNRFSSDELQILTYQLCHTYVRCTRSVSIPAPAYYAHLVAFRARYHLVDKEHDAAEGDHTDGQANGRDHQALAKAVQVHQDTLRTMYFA
AGO2 T357M, sequence (Q9UKV8 whole entry T357M/S387D/S824A/S828D/S831D/S834A): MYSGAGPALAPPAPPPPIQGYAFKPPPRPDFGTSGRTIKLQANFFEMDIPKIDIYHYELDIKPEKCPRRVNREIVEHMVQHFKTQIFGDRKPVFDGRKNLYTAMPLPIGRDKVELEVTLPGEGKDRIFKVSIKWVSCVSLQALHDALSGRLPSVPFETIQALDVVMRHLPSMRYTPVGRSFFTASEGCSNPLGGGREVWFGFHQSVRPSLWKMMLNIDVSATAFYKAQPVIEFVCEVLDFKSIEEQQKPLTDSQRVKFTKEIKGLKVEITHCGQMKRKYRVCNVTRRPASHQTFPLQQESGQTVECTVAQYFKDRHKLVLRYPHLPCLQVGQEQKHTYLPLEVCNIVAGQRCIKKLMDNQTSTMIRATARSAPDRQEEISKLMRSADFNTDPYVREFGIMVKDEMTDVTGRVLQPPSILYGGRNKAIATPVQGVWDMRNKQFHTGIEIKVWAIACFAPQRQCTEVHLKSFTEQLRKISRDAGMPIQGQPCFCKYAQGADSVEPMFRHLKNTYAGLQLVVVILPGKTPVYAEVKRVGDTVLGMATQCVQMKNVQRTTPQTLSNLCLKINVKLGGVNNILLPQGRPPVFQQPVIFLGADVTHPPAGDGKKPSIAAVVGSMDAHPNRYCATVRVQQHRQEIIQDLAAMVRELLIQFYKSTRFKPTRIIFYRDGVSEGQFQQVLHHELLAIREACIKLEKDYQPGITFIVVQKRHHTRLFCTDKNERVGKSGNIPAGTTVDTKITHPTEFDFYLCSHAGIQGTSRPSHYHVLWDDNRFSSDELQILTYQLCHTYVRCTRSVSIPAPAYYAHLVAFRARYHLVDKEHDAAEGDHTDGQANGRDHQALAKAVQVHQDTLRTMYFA
AGO2 A367P, sequence (Q9UKV8 whole entry A367P/S387D/S824A/S828D/S831D/S834A): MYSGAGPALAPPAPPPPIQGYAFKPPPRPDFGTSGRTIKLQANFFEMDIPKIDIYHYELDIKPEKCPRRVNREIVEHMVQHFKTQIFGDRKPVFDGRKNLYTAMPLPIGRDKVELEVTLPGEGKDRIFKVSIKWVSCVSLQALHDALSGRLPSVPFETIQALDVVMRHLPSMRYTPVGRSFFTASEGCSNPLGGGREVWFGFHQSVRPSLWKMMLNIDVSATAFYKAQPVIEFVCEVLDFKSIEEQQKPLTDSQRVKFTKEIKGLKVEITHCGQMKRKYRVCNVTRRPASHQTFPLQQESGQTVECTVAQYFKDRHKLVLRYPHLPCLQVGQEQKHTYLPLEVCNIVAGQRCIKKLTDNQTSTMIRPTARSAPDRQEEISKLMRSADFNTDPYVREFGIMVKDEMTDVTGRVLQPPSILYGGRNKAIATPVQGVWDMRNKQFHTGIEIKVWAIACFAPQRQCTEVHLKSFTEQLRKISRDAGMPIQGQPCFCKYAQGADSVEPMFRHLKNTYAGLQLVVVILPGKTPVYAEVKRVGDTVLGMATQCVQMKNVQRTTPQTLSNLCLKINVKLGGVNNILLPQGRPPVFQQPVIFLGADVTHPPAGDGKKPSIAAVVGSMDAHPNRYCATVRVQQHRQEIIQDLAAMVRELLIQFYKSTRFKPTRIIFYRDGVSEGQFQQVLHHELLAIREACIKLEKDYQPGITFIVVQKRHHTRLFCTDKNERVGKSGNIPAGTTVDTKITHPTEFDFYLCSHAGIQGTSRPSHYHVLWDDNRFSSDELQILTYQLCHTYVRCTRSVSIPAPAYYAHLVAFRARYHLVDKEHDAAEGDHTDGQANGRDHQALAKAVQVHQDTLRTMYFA
AGO2 WT (phosphosite mutant background), sequence (Q9UKV8 whole entry S387D/S824A/S828D/S831D/S834A): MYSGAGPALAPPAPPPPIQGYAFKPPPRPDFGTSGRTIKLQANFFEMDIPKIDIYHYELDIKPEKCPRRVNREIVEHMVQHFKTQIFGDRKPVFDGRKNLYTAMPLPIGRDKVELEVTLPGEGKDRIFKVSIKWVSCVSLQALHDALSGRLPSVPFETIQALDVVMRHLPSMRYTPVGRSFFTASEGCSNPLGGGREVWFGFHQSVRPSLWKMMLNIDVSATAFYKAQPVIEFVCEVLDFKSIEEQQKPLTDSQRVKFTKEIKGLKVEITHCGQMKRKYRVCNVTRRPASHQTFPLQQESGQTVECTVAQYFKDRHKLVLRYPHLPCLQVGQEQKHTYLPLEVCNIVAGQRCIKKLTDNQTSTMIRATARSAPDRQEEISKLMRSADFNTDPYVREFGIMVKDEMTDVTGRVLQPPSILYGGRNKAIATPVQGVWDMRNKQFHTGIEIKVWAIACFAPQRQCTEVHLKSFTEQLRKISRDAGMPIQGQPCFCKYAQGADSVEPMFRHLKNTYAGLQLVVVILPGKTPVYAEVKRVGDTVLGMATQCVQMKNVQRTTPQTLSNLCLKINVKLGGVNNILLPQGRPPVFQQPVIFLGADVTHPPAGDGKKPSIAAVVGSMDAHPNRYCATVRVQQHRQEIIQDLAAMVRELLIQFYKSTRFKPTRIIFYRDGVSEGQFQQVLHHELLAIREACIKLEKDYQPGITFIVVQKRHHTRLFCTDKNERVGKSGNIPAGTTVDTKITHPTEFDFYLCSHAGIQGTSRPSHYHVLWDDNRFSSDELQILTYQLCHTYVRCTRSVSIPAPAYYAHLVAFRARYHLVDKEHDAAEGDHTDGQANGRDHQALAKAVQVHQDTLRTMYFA

One assay addresses AGO2 WT (phosphosite mutant background) (Homo sapiens, UniProt Q9UKV8 1-859, S387D;S824A;S828D;S831D;S834A). Briefly: RNA Bind-n-Seq (nitrocellulose filter binding and sequencing); miR-122 guide loaded in AGO2; 60 min incubation; 30 mM Tris pH 8.0, 100 mM potassium acetate, 2 mM magnesium acetate, 0.5 mM TCEP, 0.005% NP-40, 0.01 mg/ml yeast tRNA; 3 nM AGO2-miR-122, 100 nM RNA library; 60; high values mean tight binding. As to conditions: protein: recombinant; tags: His6 (N-terminal, pFastBac HTA). In outline:
(§1)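 Fold enrichment is each target's read fraction divided by its read fraction in the input library. Sf9 insect cells expressed His-tagged AGO2 from baculovirus; the protein was loaded with a synthetic guide RNA and purified by Ni-NTA and a biotinylated capture oligo. The bound RNA was extracted, reverse-transcribed, barcode-amplified and sequenced on Illumina.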
For the molecule B1, the binding signal is 0.327 fold enrichment over input.
Same read-out and setting: under B2 stands 0.238 fold enrichment over input.
As for B3, the binding signal was 0.139 fold enrichment over input.
Still for that read-out and setting: under B4 stands 0.206 fold enrichment over input; under B5, 0.24 fold enrichment over input; under B6, 0.251 fold enrichment over input.
Same read-out and setting: under B7 stands 0.15 fold enrichment over input; under B8, 0.138 fold enrichment over input; under B9, 0.267 fold enrichment over input.

For another assay, the target named is AGO2 L192P (Homo sapiens, UniProt Q9UKV8 1-859, L192P;S387D;S824A;S828D;S831D;S834A). The description is as above. As to conditions: protein: recombinant; tags: His6 (N-terminal, pFastBac HTA). In outline:
as §1
In the case of B1, the binding signal was 0.802 fold enrichment over input.
Same read-out and setting: under B2 stands 0.861 fold enrichment over input; under B3, 0.451 fold enrichment over input.
The same measure, in the same setting: under B4 stands 0.924 fold enrichment over input; under B5, 0.941 fold enrichment over input; under B6, 1.13 fold enrichment over input.
Still for that read-out and setting: in the case of B7 it was 0.597 fold enrichment over input; in that of B8, 0.642 fold enrichment over input; in that of B9, 1.03 fold enrichment over input.

The target in a further assay is AGO2 A367P (Homo sapiens, UniProt Q9UKV8 1-859, A367P;S387D;S824A;S828D;S831D;S834A). The assay is described as above. As to conditions: protein: recombinant; tags: His6 (N-terminal, pFastBac HTA). An outline of the steps:
as §1
For the molecule B1, the binding signal is 2.33 fold enrichment over input.
Still for that read-out and setting: in the case of B2 it was 0.466 fold enrichment over input; in that of B3, 0.212 fold enrichment over input.
Regarding B4, the binding signal was 0.613 fold enrichment over input.
On the same count and under the same terms, under B5 stands 0.66 fold enrichment over input.
Still for that read-out and setting: under B6 stands 0.835 fold enrichment over input; under B7, 0.316 fold enrichment over input; under B8, 0.406 fold enrichment over input.
The same measure, in the same setting: in the case of B9 it was 0.711 fold enrichment over input.

Another assay addresses AGO2 T357M (Homo sapiens, UniProt Q9UKV8 1-859, T357M;S387D;S824A;S828D;S831D;S834A). The description is as above. As to conditions: protein: recombinant; tags: His6 (N-terminal, pFastBac HTA). An outline of the steps: as §1
As to B1, the binding signal was 0.519 fold enrichment over input.
Same read-out and setting: under B2 stands 0.678 fold enrichment over input.
Still for that read-out and setting: under B3 stands 0.632 fold enrichment over input; under B4, 0.57 fold enrichment over input; under B5, 0.675 fold enrichment over input.
On to B6, for which the binding signal is 0.737 fold enrichment over input.
With B7, the binding signal was 0.623 fold enrichment over input.
Consider B8, for which the binding signal is 0.575 fold enrichment over input.
On the same count and under the same terms, under B9 stands 0.738 fold enrichment over input.

A further assay addresses AGO2 F182del (Homo sapiens, UniProt Q9UKV8 1-859, S387D;S824A;S828D;S831D;S834A;del182-182). The description is as above. To be noted: protein: recombinant; tags: His6 (N-terminal, pFastBac HTA). An outline of the steps:
as §1
In the case of B1, the binding signal was 2.42 fold enrichment over input.
On the same count and under the same terms, under B2 stands 2.15 fold enrichment over input; under B3, 0.299 fold enrichment over input; under B4, 2.74 fold enrichment over input.
Still for that read-out and setting: under B5 stands 2.79 fold enrichment over input; under B6, 4.6 fold enrichment over input.
In the case of B7, the binding signal was 0.822 fold enrichment over input.
Still for that read-out and setting: in the case of B8 it was 1.82 fold enrichment over input.
Regarding B9, the binding signal was 2.93 fold enrichment over input.
